# Assay results as given in PubChem BioAssay AID2716 (Broad Institute, 2010).
# Several values for one entry are separate records, joined by “and”; a condition that tells them apart may be missing. Equal entries are not always repeated. About 3,300 (1%) of roughly 320,000 compounds were called active. This is one part of a sample in which actives are shown more often than they occur. Values without a mark were called inactive.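 The calls were made as follows: active = every valid replicate shows activation above 250% relative to neutral control wells; inactive = the rest, any valid replicate at or below 250%.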
# Assay: restored growth of temperature-sensitive Mot1-301 yeast – S. cerevisiae, ATP luminescence, 38.5C, SUMOylation pathway inhibitor project, primary screen (AID 2716);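 also: OY570 slx delta 5 strain wells were the positive control but not used for scaling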
# Settings: S. cerevisiae Mot1-301 growth rescue, at 18.8 µM, stronger effect = higher value, percent above DMSO median, 100 means doubled
row,SMILES,growth rescue
1,O=C(O)c1c(NC(=O)N2CCCC2)sc2c1CCCC2,2.52%
2,CC(C)NC(=O)Nc1cccc2c1O[C@@H](CN(C)S(=O)(=O)c1ccc(F)cc1)[C@@H](C)CN([C@H](C)CO)C2=O,-15.3%
3,O=S1(=O)CC/C(=N\Nc2ccc(F)cc2)c2ccsc21,423% (active)
4,O=S(=O)(NCC1OCCc2ccccc21)c1ccccc1 (stereo not given),-12.3%
5,O=C(CNS(=O)(=O)c1ccccc1)NCC(=O)OCc1ccccc1F,-4.19%
6,O=C(CSc1nc2[nH]c(=O)[nH]c(=O)c2s1)Nc1cccc(F)c1,-17.9%
7,CCc1ccccc1S(=O)(=O)Cc1ccc(C(=O)NCCc2ccccc2)o1,-2.78%
8,COc1ccc(N2CCN(C(=O)c3ccccc3NC(=O)C3=C(C)OCCS3)CC2)cc1,46.6%
9,CC1C(=O)N2CCCc3cc(S(=O)(=O)NCc4ccc(F)cc4)cc1c32 (stereo not given),-4.02%
10,CN(C(=O)COC(=O)Cc1ccccc1[N+](=O)[O-])C1CCS(=O)(=O)C1 (stereo not given),-6.84%
11,Cc1cc(NC(=O)CSc2ncc(C(F)(F)F)cc2Cl)no1,6.57%
12,O=C(COc1ccc2c3c(c(=O)oc2c1)CCCC3)NCC(O)c1ccccc1 (stereo not given),1.8%
13,COCc1c(C(=O)N/N=C\c2cccnc2)nnn1-c1nonc1N,0.433%
14,CCC(C)[C@H]1COCCS(=O)(=O)N1Cc1ccc(C)cc1 (stereo not given in full),881% (active)
15,CCC(CC)C(=O)Nc1ccc(S(=O)(=O)Nc2nccs2)cc1,441% (active)
16,Cc1ccc(S(=O)(=O)N(C)C)cc1NC(=O)COC(=O)/C=C/c1cccs1,-3.27%
17,Cc1cc(C)c2nc(-c3cccnc3)cc(C(=O)Nc3ccc(S(=O)(=O)Nc4onc(C)c4C)cc3)c2c1,404% (active)
18,Cc1ccc(S(=O)(=O)N2[C@@H](c3cccc4ccccc34)C(C(=O)O)=C[C@H]2C(C)(C)C)cc1,29.9%
19,CCOC(=O)CCc1c(C)c(C#N)c2[nH]c3ccccc3n2c1=O,-0.685%
20,O=C(CN1CCCC1)N1CCN(c2ccccc2)CC1,0.51%
21,O=C(NN1C(=O)C2C3C=CC(C3)C2C1=O)c1ccco1 (stereo not given),-6.66%
22,N#CC1=C(N)Oc2n[nH]c(CSc3ccccc3)c2C12C(=O)Nc1ccccc12 (stereo not given),564% (active)
23,O=c1ccn(Cc2ccccc2Cl)cc1,1.62%

row,SMILES,growth rescue
1,Cc1ccc(NC(=O)Nc2cccnc2)cc1,-4.18%
2,O=C(CNC(c1ccccc1)c1ccccc1)Nc1ccc(F)cc1,14.1%
3,CCc1cc(-c2nnc(SCC(=O)NC3CC3)n2C)cs1,-5.06%
4,COc1cc2ccccc2cc1C(=O)Nc1ccc(N2CCOCC2)cc1,4.29%
5,CCOC(=O)c1ccc(NC(=S)N2CCN(c3ccccn3)CC2)cc1,4.51%
6,Cc1ccc(C(c2sc3nc(C)nn3c2O)N2CCN(c3ccccc3)CC2)cc1 (stereo not given),6.75%
7,N#CC1=C(N)Oc2[nH]c(=S)[nH]c(=O)c2C12C(=O)Nc1ccccc12 (stereo not given),-12%
8,Cc1cccc(NC(=O)CN2CCN(C(=O)C3CCN(C(=O)/C=C/c4ccccc4)CC3)CC2)c1C,-7.86%
9,Cc1cccc(NC(=O)c2ccc3c(=O)n(CC4CCCO4)c(=S)[nH]c3c2)c1 (stereo not given),-20.5%
10,COc1cccc(NC(=O)CC2C(=O)NCCN2C(=S)Nc2ccc(F)cc2)c1 (stereo not given),3.83%
11,Cc1ccc(S(=O)(=O)CCC(=O)OCc2ccccc2)cc1,-4.25%
12,CCN(CCn1cccn1)C(=O)CC1C(=O)NCCN1Cc1cccc(OC)c1OC (stereo not given),-10.6%
13,CC1(C)S[C@@H]2[C@H](NC(=O)COc3ccccc3)C(=O)N2C1C(=O)OCc1ccccc1 (stereo not given in full),343% (active)
14,Cc1nc2ccccc2n1C(=O)N1CCOCC1,-12.1%
15,Nc1nc(SCc2cccc(Br)c2)n[nH]1,332% (active)
16,COc1ccc(N2C(=O)C(CC(=O)Nc3ccc(F)cc3)N(CCc3cccs3)C2=O)cc1 (stereo not given),700% (active)
17,COc1ccc(-c2[nH]nc3c2C(c2ccncc2)C(C#N)=C(N)O3)cc1 (stereo not given),577% (active)
18,CSc1ncnc2sc(C)c(C)c12,-17.7%
19,CC(C)c1cc(C(=O)N/N=C/c2ccoc2)c(O)c(C(C)C)c1,2.88%
20,CCC(C)NC(=O)c1cc(Cl)ccc1OC (stereo not given),1740%
21,COc1ccc(Cl)cc1-n1c(C)cc(C(=O)OCC(=O)N2CC(=O)Nc3ccccc32)c1C,-14.8%
22,CC1CCCCN1CCCNc1ccc(C(CC(N)=O)NC(=O)c2ccccc2)cc1[N+](=O)[O-] (stereo not given),-18.3%
23,CCCc1c(C(=O)N/N=C(\C)CCc2ccc(OC)cc2)nnn1-c1nonc1N,3.62%

row,SMILES,growth rescue
1,O=C(Cn1ccc2cc(S(=O)(=O)N3CCCC3)ccc21)NCc1ccccc1,-15.1%
2,NNC(=O)CNC(c1ccccc1)c1cc(Cl)ccc1NC(=O)c1ccccc1 (stereo not given),-0.491%
3,Cc1ccc(OCC(=O)Oc2ccccc2[N+](=O)[O-])cc1,330% (active)
4,O=C(CN1CCN(c2ccccn2)CC1)Nc1ccc(Br)cc1,5.41%
5,Cc1ccc(-c2cc(C(=O)N/N=C/C=C/c3ccccc3)n[nH]2)o1,-7.96%
6,COc1ccc(OCc2cn3c(C)cc(C)nc3n2)cc1,1.72%
7,COC(=O)c1ccc2c(C(C)(C)O)c(C(C)(C)O)[nH]c2c1,6.47%
8,CC(CN1CCCCC1)c1ccccc1 (stereo not given),7.87%
9,O=C1CC(Sc2ncn[nH]2)C(=O)N1c1ccccc1 (stereo not given),-26.4%
10,O=C(/C=C/c1ccco1)NC(=S)N1CCCCC1,-4.55%
11,CC1CCN(S(=O)(=O)c2ccc3ncn(CC(=O)N(C)C4CCCCC4)c(=O)c3c2)CC1,-3.24%
12,NS(=O)(=O)c1ccc(CNC(=S)NC(=O)c2ccco2)cc1,-10.3%
13,CCCc1cc(=S)n2c([nH]c3ccccc32)c1C#N,490% (active)
14,COc1ccccc1-c1c(C#N)c(N)nc2c1CCC2,-0.44%
15,COc1ccc(CNS(=O)(=O)c2ccc(NC(=O)N3CCCCC3)cc2)cc1,1.4%
16,CO/N=C(\C(=O)N[C@@H]1C(=O)N2C(C(=O)O)=C(COC(C)=O)CS[C@H]12)c1csc(N)n1 (stereo in doubt),-1.64% and 233%
17,CCOc1ccc(S(=O)(=O)NCCC(=O)N2CCCCCCC2)cc1,10%
18,Cc1ccc2c(c1)N(CC(=O)N1CCCC(C)C1)C(=O)CO2 (stereo not given),1.32%
19,Cc1nc(SCC(=O)NC2CCCC2)[nH]c(=O)c1C,4.8%
20,O=C1CCCC2=C1C(c1cccs1)n1nc(SCc3ccccc3)nc1N2 (stereo not given),10.5%
21,CN(/C(=N/S(=O)(=O)c1cccs1)c1ccccc1)c1ccc(O)cc1,313%
22,COc1ccc(N2CC(C(=O)NCCS(=O)(=O)N3CCN(c4ccccc4)CC3)CC2=O)cc1 (stereo not given),3.93%
23,COc1cccc(NC(=O)c2ccc(Cn3cc([N+](=O)[O-])cn3)o2)c1,-22.4%

row,SMILES,growth rescue
1,COc1ccc(C(C[N+](=O)[O-])n2nc(C)cc2C)cc1 (stereo not given),383% (active)
2,COc1cccc2sc3cc(NCC[C@@H]4CCCN4C)ccc3c(=O)c12,4.78%
3,CCc1ccccc1NC(=O)CN(C)S(=O)(=O)c1ccc2c(c1)c(=O)n(C)c(=O)n2C,30%
4,O=C(CCc1ccccc1)NNC(=O)c1ccc(Br)cc1,631% (active)
5,COc1ccccc1Nc1nnc(SC(C)C(=O)NC2CC2)s1 (stereo not given),-11.6%
6,Cc1cc(C)c2c(Cn3ccnc3)cc(=O)oc2c1,620% (active)
7,Cc1c(Br)cc(C(=O)N2CCCCCC2)c(C)c1C,15.2%
8,O=C1CC(c2ccccc2)C(=O)N1c1cccc(O)c1 (stereo not given),564% (active)
9,Cc1ccc(C)c(S(=O)(=O)N2CCN(c3ncnc4sccc34)CC2)c1,-2.33%
10,COc1ccc(/C=N/NC(=O)Cn2cc(C(F)(F)F)ccc2=O)cc1,0.303%
11,Cc1cc(C)c(S(=O)(=O)Nc2c(C)n(C)n(-c3ccccc3)c2=O)cc1[N+](=O)[O-],-5.42%
12,CC(C)Cc1nc(Cl)c(C#N)c2c1CCC2,-9.85%
13,Cc1ccc2nc(-c3ccc(NC(=O)CN(C)S(=O)(=O)c4ccccc4)cc3)sc2c1,574% (active)
14,Cc1ccc(SCC(=O)NC(=O)NCc2ccco2)c(C)c1,-8.85%
15,Cc1cc(C(=O)NNC(=O)c2ccccc2O)c(C)o1,-0.00731%
16,O=C1CC2(CCN(C(=O)COc3ccc(F)cc3)CC2)Oc2ccccc21,269% (active)
17,CC1CCN(C(=S)NC2CC3CCC2C3)CC1 (stereo not given),8.2%
18,CCOC(=O)c1c(C)nn(-c2ncccc2NC(=O)CCC(=O)O)c1C,-17.7%
19,O=C(Nc1ccncc1)c1c(F)cccc1F,-9.16%
20,O=C(c1ccc(F)cc1)c1c[nH]c(C(=O)NCc2cccnc2)c1,-16%
21,Cc1ccc(-c2cc(C(F)(F)F)n3ncc(C(=O)N4CCCCC4c4cccnc4)c3n2)cc1 (stereo not given),-2.2%
